High-throughput results deposited in PubChem by National Center for Advancing Translational Sciences (NCATS).
Rows were chosen to be rich in hits. Some 10% of all compounds tested hit in one or more screens of this group.
ALOX12 inhib: 12-hLO (ALOX12) enzyme inhibition. 150,000 tested, 0.12% active. Potency, µM (top dose mostly 57.1 µM), most hits filed as inhibitors. purified 12-hLO, xylenol orange hydroperoxide absorbance; active = well fitted inhibition curve with a large enough effect; inconclusive = small, poorly fitted or top-dose-only effect; note: nearly all actives have a fitted effect of over 55% in size
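150 nM 12hLO, 25 mM Hepes pH 7.0 + 0.01% Triton X-100; cpd preinc 15 min RT; 40 uM arachidonic acid, 30 min RT; Fe-XO 30 min; A573/A405 ratio as read-out.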
PNC inhibitor: inhibitors of perinucleolar compartment assembly; PC3M PTB-GFP, PNC prevalence imaging, 16 h; active compounds read low; activity change (PNC), negative = inhibition, % at 10 µM; 140,000 tested, 3.1% active; AID 2417;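 active = readout at or below -70, meaning at least 70% loss of cells showing the perinucleolar compartment, a nuclear body marking cancer cells; inconclusive = readout between -30 and a set limit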
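Compounds are pinned in duplicate onto adhered PC3M cells stably expressing GFP-tagged PTB and incubated 16 h at 37 C. Cells are then fixed, nuclei stained with Hoechst, and PNC-positive cells counted.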
Lamin A splicing: changes lamin A minigene splicing in HeLa cells | 200,000 tested, 0.01% active | Potency, µM (highest dose often 46.1 µM), actives largely listed as inhibitors | HeLa LMNA splicing GFP/RFP minigene ratio, 48 h; active = well fitted inhibition curve with a large enough effect in the signal ratio, with a control signal flat, not every such curve was filed as active; inconclusive = small, poorly fitted or top-dose-only effect, or effect the other way, or a change in a side signal; the % refers to the signal ratio
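S3 HeLa cells stably expressing lamin A-EGFP splicing minigene plus DsRed2, 600 cells/well, 48 h compound exposure at 37C. Laser-scanning cytometry; analysed as GFP (500-530 nm)/RFP (575-640 nm) total intensity ratio; 0.5% DMSO vehicle.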
ALDH1A1 block: blocks purified human ALDH1A1 activity; P00352; Purified ALDH1A1, NADH fluorescence, propionaldehyde substrate; Potency, µM (series often up to 75.3 µM), most hits filed as inhibitors; 220,000 tested, 7.3% active; AID 1030
HPGD block: blocks human HPGD enzyme activity | P15428 | purified HPGD, NADH fluorescence kinetic, PGE2 substrate | Potency, µM, hits mostly inhibitors | 150,000 tested, 4.3% active
Target sequence (P15428 whole entry, looked up): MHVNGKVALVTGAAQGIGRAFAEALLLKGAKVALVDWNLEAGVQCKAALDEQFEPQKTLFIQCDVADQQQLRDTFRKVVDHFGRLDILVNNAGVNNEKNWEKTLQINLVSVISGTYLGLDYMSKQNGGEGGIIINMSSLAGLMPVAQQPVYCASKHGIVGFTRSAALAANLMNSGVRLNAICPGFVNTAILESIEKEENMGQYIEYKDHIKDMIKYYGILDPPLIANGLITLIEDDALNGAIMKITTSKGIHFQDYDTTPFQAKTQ
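NADH formation kinetics: reaction with 30 uM PGE2 and 1 mM NAD+ (final), 20 nM enzyme, Tris-HCl pH 8 with Tween 20, after 15 min compound preincubation at room temperature. Fluorescence change, last versus first of five reads.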
Large screens that a line does not name were inactive. Unless noted, calls come from the whole dose curve; as a rule, active = well fitted inhibition curve with a large enough effect (not every such curve was filed as active); inconclusive = small, poorly fitted or top-dose-only effect, or another doubt; inactive = no such curve, though single readings can be large or run the other way.

O=C(CSc1ncnc2sc3c(c12)CCCCC3)NCc1ccco1	PNC inhibitor inconclusive, ALDH1A1 block 8.9µM, HPGD block 10µM
O=C(O)CNC(=O)c1ccc([N+](=O)[O-])cc1	none (no result: PNC inhibitor, Lamin A splicing)
Cc1nn(CC(=O)Nc2cccnc2)c(=O)c2ccccc12	none (no result: ALOX12 inhib, PNC inhibitor, HPGD block)
COc1ccc(C(=O)c2ccc(N(C)C)cc2)c2ccccc12	PNC inhibitor -96.6, Lamin A splicing inconclusive
CCOc1ccc(NC(=O)CSc2nnc(-c3ccccn3)n2N)cc1	PNC inhibitor inconclusive, ALDH1A1 block 11.2µM
CCOC(=O)c1ccc(S(=O)(=O)Nc2cc(C(=O)O)ccc2Cl)cc1	Lamin A splicing inconclusive, ALDH1A1 block 3.2µM (no result: ALOX12 inhib, PNC inhibitor, HPGD block)
CC1CCC2C(=O)N(c3cccc(OS(=O)(=O)c4ccccc4)c3)C(=O)C2C1 (stereo unspecified)	ALDH1A1 block 12.6µM
COc1ccc(N2CCN(C(=O)C3CCN(S(=O)(=O)c4cn(C)cn4)CC3)CC2)cc1	none (no result: ALOX12 inhib, PNC inhibitor, ALDH1A1 block, HPGD block)
COc1ccc(Oc2ncc3nc(-c4ccccc4)c(=O)n(CCC#N)c3n2)cc1	ALDH1A1 block inconclusive (no result: PNC inhibitor, Lamin A splicing)
C[C@@H](C(=O)NCc1ccc(S(C)(=O)=O)cc1)[C@H]1C[C@]1(C)[C@H](NC(=O)OCc1ccccc1)c1ccccc1	ALDH1A1 block 6.3µM
CN(Cc1ccc(Cl)cc1)C(=O)CCl	ALDH1A1 block 0.5µM (no result: ALOX12 inhib, PNC inhibitor, Lamin A splicing, HPGD block)
CSCCC(NS(=O)(=O)c1ccc2c(c1)oc(=O)n2C)C(=O)N1CCN(c2cc(Cl)ccc2C)CC1 (stereo unspecified)	none (no result: ALOX12 inhib, PNC inhibitor, ALDH1A1 block, HPGD block)
COC(=O)NNC(=S)Nc1cc(OC)ccc1OC	ALDH1A1 block 25µM, HPGD block inconclusive
COc1ccc(-c2nc(C)c(CCNC(=O)c3ccco3)s2)cc1	none (no result: ALOX12 inhib, PNC inhibitor, ALDH1A1 block, HPGD block)
CCN(C(=O)c1ccc(Cl)c([N+](=O)[O-])c1)c1ccccc1	ALDH1A1 block 13µM (no result: ALOX12 inhib, PNC inhibitor, Lamin A splicing, HPGD block)
CN(C)c1cc(-c2cccc(NS(C)(=O)=O)c2)ncn1	ALDH1A1 block inconclusive (no result: ALOX12 inhib, PNC inhibitor, HPGD block)
CCOC(=O)N1N=C(c2ccccc2)CC1(O)C(F)(F)F (stereo unspecified)	none
COc1cc(-c2nc3cnccn3c2Nc2ccc3c(c2)OCCO3)ccc1O	PNC inhibitor inconclusive, Lamin A splicing inconclusive, HPGD block 22µM
CSCSC1=C(C#N)C(c2ccc(Cl)cc2)C(C(C)=O)=C(C)N1 (stereo unspecified)	Lamin A splicing inconclusive, ALDH1A1 block 8.91µM, HPGD block 31.6µM
O=C(O)CCN1c2ccccc2Sc2ccccc21	Lamin A splicing inconclusive (no result: ALOX12 inhib, PNC inhibitor, HPGD block)
CC(=O)N[C@H](CC(C)C)C(=O)O	none (no result: PNC inhibitor, Lamin A splicing)
Cc1c(N=C2C(=O)Nc3ccccc32)c(=O)n(-c2ccccc2)n1C	ALDH1A1 block inconclusive
Cc1ccc(/C=C/C(=O)Nc2ccc(N(C)C)cc2)o1	none
Cc1sc2nc(COC(=O)CNC(=O)c3ccc(C(C)(C)C)cc3)[nH]c(=O)c2c1C	ALDH1A1 block 8.9µM
CC(=O)Oc1ccc(Cl)cc1/C=C/c1cc(OC(C)=O)c2ccccc2n1	PNC inhibitor inconclusive, Lamin A splicing inconclusive, ALDH1A1 block inconclusive, HPGD block inconclusive
O=S(=O)(c1ccc(NC(=S)Nc2ccc3c(c2)OCO3)cc1)N1CCOCC1	ALDH1A1 block 22µM, HPGD block inconclusive
O=C(O)c1cc2c(cc1Cl)N1CCCCCC1=NS2(=O)=O	none (no result: ALOX12 inhib, PNC inhibitor, Lamin A splicing, HPGD block)
CC1(C)COCN1COC1CCCCC1	none (no result: PNC inhibitor, Lamin A splicing)
CCCC(C(=O)NCC1CCCO1)N(Cc1ccco1)C(=O)CNS(=O)(=O)c1ccccc1 (stereo unspecified)	ALDH1A1 block 11µM
CCCN1C(=O)/C(=N\OCC(=O)NCC(F)(F)F)c2ccccc21	ALDH1A1 block 1.3µM
C/C(Cc1ccccc1)=N\NC(=O)CCCCCC(=O)N/N=C(\C)Cc1ccccc1	ALDH1A1 block 11µM
